Measurements as given in PubChem BioAssay AID588511 (Johns Hopkins Ion Channel Center, 2011).
Hit rate of the full screen: of about 310,000 compounds, about 3,600 (1.2%) were called active.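 How the source made its calls: active means ratio plate-corrected score three or more library SD toward inhibition, starting fluorescence score within five deviations; inactive means the rest.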 The sample as a whole holds a higher share of actives than the screen did.

Each molecule was assayed against Anoctamin-1 (Mus musculus) (UniProt Q8BHY3) (assay: blockers of mouse ANO1 Ca-activated Cl channel – cell-based, HTS, primary screen (AID 588511;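 on normalized B-score (activity score, 25-100; higher = stronger inhibition): score derived from kinetic fluorescence span divided by baseline fluorescence per well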)). Settings: HEK293 TMEM16A/YFP iodide influx fluorescence, ionomycin; at 10 µM.
Chain of Anoctamin-1 (Mus musculus) (Q8BHY3 whole entry, looked up): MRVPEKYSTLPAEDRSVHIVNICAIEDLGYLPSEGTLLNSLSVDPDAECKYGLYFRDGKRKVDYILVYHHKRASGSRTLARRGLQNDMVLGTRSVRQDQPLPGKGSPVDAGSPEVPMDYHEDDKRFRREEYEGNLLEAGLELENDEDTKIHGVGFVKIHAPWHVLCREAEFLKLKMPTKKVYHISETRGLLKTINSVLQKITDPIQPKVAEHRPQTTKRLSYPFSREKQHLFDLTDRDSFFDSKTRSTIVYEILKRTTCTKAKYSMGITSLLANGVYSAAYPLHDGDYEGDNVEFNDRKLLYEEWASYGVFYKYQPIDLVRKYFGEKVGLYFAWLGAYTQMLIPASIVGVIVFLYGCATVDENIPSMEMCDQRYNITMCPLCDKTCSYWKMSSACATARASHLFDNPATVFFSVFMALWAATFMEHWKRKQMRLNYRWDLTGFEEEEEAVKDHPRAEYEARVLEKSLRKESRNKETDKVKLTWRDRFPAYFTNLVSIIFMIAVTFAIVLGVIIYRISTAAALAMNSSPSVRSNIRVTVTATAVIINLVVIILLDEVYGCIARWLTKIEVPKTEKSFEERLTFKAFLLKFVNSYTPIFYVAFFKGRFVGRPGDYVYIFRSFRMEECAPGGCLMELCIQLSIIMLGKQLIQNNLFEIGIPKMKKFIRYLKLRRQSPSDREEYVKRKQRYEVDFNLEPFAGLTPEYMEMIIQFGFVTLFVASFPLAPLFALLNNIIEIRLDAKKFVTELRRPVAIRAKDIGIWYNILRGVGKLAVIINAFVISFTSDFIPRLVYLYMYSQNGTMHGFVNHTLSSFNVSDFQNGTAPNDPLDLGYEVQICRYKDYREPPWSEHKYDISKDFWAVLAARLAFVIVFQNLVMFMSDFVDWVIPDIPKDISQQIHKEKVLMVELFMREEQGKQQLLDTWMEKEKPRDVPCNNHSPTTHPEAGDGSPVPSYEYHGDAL

Row | Structure (SMILES) | normalized B-score (activity score, 25-100; higher = stronger inhibition)
1 | O=C(Cn1cnc2ccccc2c1=O)Nc1cccc(S(=O)(=O)N2CCCCC2)c1 | inactive
2 | Cc1cc(OC(=O)c2ccc(Cl)cc2)cc(=O)n1C | inactive
3 | CCC(=O)NC(Nc1nc2ccc(C)cc2s1)(C(=O)OC)C(F)(F)F (configuration not stated) | inactive
4 | O=C(/C=C/c1ccco1)NC(=S)N1CCCCC1 | inactive
5 | CC1CCCCN1CCCNC(=O)Cn1ncc2c([nH]c3ccccc32)c1=O (configuration not stated) | inactive
6 | CN(CC(=O)Nc1cccc(F)c1)CC(=O)Nc1cccc([N+](=O)[O-])c1 | inactive
7 | CSc1ncc(Sc2ccccc2)c(C(=O)O)n1 | inactive
8 | Cc1onc(-c2ccccc2)c1C(=O)NNC(=S)NC(=O)c1ccc(F)cc1 | inactive
9 | Cn1c(=O)n(C)c2cc(S(=O)(=O)N3CCCc4ccccc43)ccc21 | 25 (active)
10 | Cc1ccc(N)cc1-n1c(C)ccc1C | 100 (active)
11 | COc1ccc(C(=O)NC(=S)NNC(=O)c2c(-c3ccccc3)noc2C)cc1 | 100 (active)
12 | O=C(CSc1nnnn1-c1ccc(O)cc1)c1ccc(F)cc1 | inactive
13 | COc1cccc(C(=O)NNS(=O)(=O)c2ccc(F)cc2)c1 | inactive
14 | O=C(Nc1cccc(-c2cscn2)c1)C1CCN(Cc2ccsc2)CC1 | inactive
15 | Cc1cccc(N(Cc2ccccc2)C(=O)c2cc(S(=O)(=O)N3CCOCC3)ccc2F)c1 | inactive
16 | CC1CC(C)(C)n2c(O)c(N=NC(N)=S)c3cccc1c32 (configuration not stated) | inactive
17 | C[C@H]1CCC(=O)N([C@H](CSc2ccccc2)Cc2ccccc2)CC1 | 25 (active)
18 | Cc1ccc(-c2c[n+](=O)c3c(n2[O-])CCC3)cc1 | inactive
19 | Cc1ccc(-n2ncc3c(N4CCN(c5ccc(F)cc5)CC4)ncnc32)c(C)c1 | 100 (active)
20 | CC(C)Nc1nnc(SCC(=O)/C=C2\N(C)c3ccccc3C2(C)C)s1 | inactive
21 | COCCCN1C(=O)c2ccc(C(=O)OCC(=O)NCc3ccccc3OC)cc2C1=O | inactive

Row | Structure (SMILES) | normalized B-score (activity score, 25-100; higher = stronger inhibition)
22 | CCOC(=O)C(Sc1ncc(C#N)c(N)n1)C(C)C (configuration not stated) | 100 (active)
23 | COc1cc2sc(C)nc2cc1C | inactive
24 | CCSc1nnc(-c2cc3c(s2)-c2ccccc2CC3)o1 | inactive
25 | CS(=O)(=O)N1CCN=C1SCc1ccc(F)cc1 | inactive
26 | Cc1nc2c(ncn2-c2ccccc2)c(=O)n1NC(=O)CN1CCCC1 | inactive
27 | COc1cccc(-c2nc(CS(=O)(=O)CC(=O)NCCc3ccc(OC)c(OC)c3)c(C)o2)c1 | inactive
28 | CCCCOC(=O)CCCc1ccc([N+](=O)[O-])cc1[N+](=O)[O-] | inactive
29 | CCOn1c(=O)c(=O)n(O)c2ccccc21 | inactive
30 | CC(=O)N1CCCc2cc(S(=O)(=O)N3CCCC(C(=O)NCc4ccc(Cl)cc4)C3)ccc21 (configuration not stated) | inactive
31 | Cc1cc(C)c(S(=O)(=O)c2ccc(F)cc2C)c(=O)[nH]1 | inactive
32 | O=C(N[C@@H](Cc1ccccc1)C(=O)OCc1ccccc1)c1nc[nH]c1C(=O)N[C@@H](Cc1ccccc1)C(=O)OCc1ccccc1 | inactive
33 | O=C(COC(=O)[C@H](Cc1ccccc1)NC(=O)c1cccs1)Nc1cc(F)ccc1F | inactive
34 | NC(=O)c1c(NC(=O)c2ccccc2)sc2c1CCCC2 | inactive
35 | COCCNS(=O)(=O)c1cc(Br)ccc1OC | inactive
36 | O=C(N/N=C/c1ccc([N+](=O)[O-])o1)c1cccc(S(=O)(=O)N2CCOCC2)c1 | inactive
37 | COC(=O)c1ccc(COC(=O)c2c(C)nn(Cc3ccccc3Cl)c2Cl)o1 | 25 (active)
38 | Cc1cc(=O)oc2c3c(cc(OCC(=O)N[C@H](C(=O)O)c4ccccc4)c12)OC(C)(C)CC3 | inactive
39 | Cc1ccc(S(=O)(=O)NCc2csc(C)n2)c(C)c1 | inactive
40 | CCCCOc1ccc(-c2ncc(C(=O)OCC)c(N)n2)cc1 | inactive
41 | CC(C)(C)C(=O)/C(C#N)=C/c1ccc(O)cc1 | 25 (active)
42 | S=C(NN=C1CCN(Cc2ccccc2)CC1)NC1CCCCC1 | inactive

Row | Structure (SMILES) | normalized B-score (activity score, 25-100; higher = stronger inhibition)
43 | CN(C)CCOc1ccc(Cl)cc1C(C)(C)C | inactive
44 | N#Cc1nc(N)nc(N(c2ccccc2)c2ccccc2)n1 | 100 (active)
45 | Cc1ccccc1OCC(=O)N(Cc1cccc(F)c1)C1CCS(=O)(=O)C1 (configuration not stated) | inactive
46 | CC(Cc1cccs1)NC(=O)c1cccc(Cl)c1 (configuration not stated) | inactive
47 | Cc1ccc(C(=O)N/C(=C\c2cn(C)c3ccccc23)C(=O)N2CCN(C)CC2)cc1 | inactive
48 | O=[N+]([O-])C(=c1ccc2c(c1)N1C3=C(CCCC3)CC3CCCCC31N=2)[N+](=O)[O-] (configuration not stated) | inactive
49 | C=C(C)Cn1c(C)cc(C)c(S(=O)(=O)c2ccccc2C)c1=O | 100 (active)
50 | CC1CN(C(=O)c2ccc3c(c2)OCO3)OC(c2ccccc2)O1 (configuration not stated) | inactive
51 | COc1ccccc1-n1cnc2cc(NS(=O)(=O)c3ccccc3)ccc21 | inactive
52 | COc1ccc(CN2CN(C3CCCC3)CSC2=S)cc1 | inactive
53 | CCN(Cc1ccccc1)C(=O)CN1C(=S)NC(C)(C)CC1C (configuration not stated) | inactive
54 | CCOc1ccc(-c2noc(CCC(=O)NC3CCCC3)n2)cc1OC | inactive
55 | O=C(Nc1nc(-c2ccc3c(c2)OCO3)cs1)c1ccncc1 | 100 (active)
56 | Cc1ccc(S(=O)(=O)N2[C@@H](c3ccccc3F)C(C(=O)O)=CC[C@H]2c2ccc(Cl)cc2)cc1 | inactive
57 | Cc1cc(C)cc(OCC(=O)Nc2nc3ccc([N+](=O)[O-])cc3s2)c1 | 100 (active)
58 | C=C(C)C(=O)Nc1cccc(C(C)=O)c1 | inactive
59 | CCCCCCOC(=O)NCC(O)c1ccccc1 (configuration not stated) | inactive
60 | Cc1ccc(OCC(=O)Nc2ccc3oc(=O)ccc3c2)cc1C | inactive
61 | Cc1ccccc1OCC(=O)NNC(=O)c1cc(S(=O)(=O)N(C)C)ccc1N1CCCC1 | inactive
62 | COc1ccc(OC)c(S(=O)(=O)N2CCCC(C(=O)N3CCC(C(N)=O)CC3)C2)c1 (configuration not stated) | inactive
